Records with an inconclusive call do not appear. Activity calls are given as the source filed them. Calls come from the whole dose curve; as a rule, active = well fitted inhibition curve with a large enough effect; inconclusive = small, poorly fitted or top-dose-only effect; inactive = no such curve, though single readings can be large or run the other way.
biological target: Tumor susceptibility gene 101 protein (Homo sapiens) (UniProt Q99816); assay: qHTS Assay for Iinhibitors of HIV-1 Budding by Blocking the Interaction of PTAP/TSG101: Hit Validation in TR assay; conditions: Tsg101 binding domain + Texas Red-labeled PTAP peptide, fluorescence polarization, 20 min; series mostly up to 57.5 µM
Sequence (Q99816 whole entry, looked up, the tested form may be a part): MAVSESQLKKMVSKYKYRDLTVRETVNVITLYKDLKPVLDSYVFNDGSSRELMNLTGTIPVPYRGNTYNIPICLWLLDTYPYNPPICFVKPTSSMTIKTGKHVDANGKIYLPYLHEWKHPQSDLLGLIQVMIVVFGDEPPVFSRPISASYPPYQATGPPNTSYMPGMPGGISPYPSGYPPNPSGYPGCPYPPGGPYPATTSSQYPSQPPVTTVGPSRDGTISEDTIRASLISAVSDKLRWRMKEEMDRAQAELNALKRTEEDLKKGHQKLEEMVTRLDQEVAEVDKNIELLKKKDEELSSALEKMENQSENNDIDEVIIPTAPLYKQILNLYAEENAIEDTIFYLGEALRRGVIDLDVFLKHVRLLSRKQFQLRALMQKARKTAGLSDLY
In short: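 Fluorescence polarization: Tsg101 binding domain (10 uM final) with Texas Red-labelled PTAP peptide (50 nM final) in HEPES pH 7.5, 0.15 M NaCl, Tween 20, EDTA, TCEP; 20 min binding at room temperature after compound addition.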
Potency is the fitted concentration of half-maximal effect.

Potency, inactive:
O=C(/C=C/c1ccc(Cl)cc1Cl)c1nc2ccccc2[nH]1
COc1ccc2nc3ccccc3[n+]([O-])c2c1
CCN(CC)c1ccc(/C=C(/C#N)c2nc3ccc(C)cc3[nH]2)c(OC(C)C)c1
COc1ccc(N(C(=O)c2snc(C(N)=O)c2N)C(C(=O)NC2CCCC2)c2ccc3ncccc3c2)cc1 (centres undefined)
O=c1c(/C=C(\O)c2ccc(F)cc2)nc2ccccc2n1-c1ccccc1
CCCCN(C)C1=CC2=CC(=C(C#N)C#N)CCC2CC1 (centres undefined)
Cc1cccc(CCNC(=O)c2sc3nc4n(c(=O)c3c2C)CCCC4)c1
COC(=O)c1cc2c(N)c(C(=O)c3ccc(Cl)cc3)sc2nc1C(OC)OC
COc1ccc2ccccc2c1C(O)c1nccn1C (centres undefined)
Cc1cc(=O)c2c([nH]1)c(C)cc1[nH]c(C)c(C)c12
Cc1ccccc1-c1ccc(/C=C2/SC(N3CCOCC3)=NC2=O)o1
CC(=O)N1c2ccccc2C(=O)C1N1CCCCC1 (centres undefined)
Cc1ccc(/C=C/C(=O)Nc2ccc(S(=O)(=O)Nc3onc(C)c3C)cc2)cc1
Fc1ccc(C2=CC(c3ccc(Br)o3)n3ncnc3N2)cc1 (centres undefined)
Cc1oc2cc(O)ccc2c(=O)c1-c1nncn1-c1ccccc1
COc1ccc(OC)c(/C=c2\sc3nc(-c4cccs4)nn3c2=O)c1
CCC(=O)Nc1ccc(NC(=O)C23CC4CC(CC(C4)C2)C3)cn1
NS(=O)(=O)c1ccc(N=Nc2c[nH]c(=O)c(O)c2)cc1
CCN1CCc2c(sc(NC(=O)CSc3ccccc3)c2-c2nc3ccccc3s2)C1
CC(C)c1nnc(N2C(=O)C(O)=C(C(=O)c3cccs3)C2c2ccccc2)s1 (centres undefined)
O=C1NC(=S)/C(=C\c2ccc(-c3ccccc3Cl)o2)S1
Cn1cc(/C=C2\SC(=S)N(NC(=O)c3cccc(Cl)c3)C2=O)c2ccccc21
C=CCOc1ccc(C2C(C(=O)c3cccs3)=C(O)C(=O)N2c2nnc(C)s2)cc1 (centres undefined)
CN1CCCc2cc3c(C(F)(F)F)cc(=O)oc3nc21
CCc1c(C)sc(NC(=O)c2ccccc2[N+](=O)[O-])c1C(N)=O
CC(=O)N/N=C/c1cc(C(C)C)cc(/C=N/NC(C)=O)c1O
CC1=CC(=C(C#N)c2nc3ccccc3s2)C=C(C)N1CC1CCCO1 (centres undefined)
Oc1[nH]c2ccc(Br)cc2c1N=Nc1ccc(F)cc1
O=C(Cc1nc2ccccc2[nH]c1=O)c1ccccc1
O=S(=O)(Nc1cccc(-c2ccc(N3CCCCCC3)nn2)c1)c1cccc(F)c1
CC1(C)Cc2c(C#N)c(SCCC#N)nc(N3CCOCC3)c2CS1
COc1ccc(CCn2c(=N)c(S(=O)(=O)c3ccc(Cl)cc3)cc3c(=O)n4ccccc4nc32)cc1
N#CC(C(=O)NCc1ccccc1)c1nc2ccccc2nc1N1CCCC1 (centres undefined)
O=C1/C(=N\S(=O)(=O)c2cccs2)C([n+]2ccccc2)=C([O-])c2ccccc21
CC(C)CCN1C(=O)c2cccc3c(N)ccc(c23)C1=O
O=S(=O)(Nc1nc2n(n1)C(c1ccccc1)C=C(c1ccc(Cl)cc1)N2)c1ccccc1 (centres undefined)
Cc1ccc(N2C3=C(C(=O)CC(C)(C)C3)C(c3cn(C)nc3C)C3=C2CC(C)(C)CC3=O)cc1
Nc1ccc(-c2c3ccc(=O)cc-3oc3cc(O)ccc23)c(C(=O)O)c1

Potency, active:
CCN(CC)c1ccc2c(-c3ccc(S(=O)(=O)O)cc3S(=O)(=O)[O-])c3ccc(=[N+](CC)CC)cc-3oc2c1 130 nM

— PubChem BioAssay AID651599 (National Center for Advancing Translational Sciences (NCATS), 2012)
